In PubChem BioAssay (Tox21):
Inconclusive results are not listed. Calls of active or inactive are those of the source. Calls follow the shape of the dose curve; as a rule, active = well fitted cell-killing curve with a large enough effect in the repeat runs; inconclusive = weak or mixed curves, or effect the other way; inactive = flat fitted curve, though single readings scatter.

Test: cAMP Responsive Elements (CRE) small molecule agonists, cell-based qHTS assay: qHTS cell viability counter screen (AID 2060914); also: nearly all actives have a fitted effect of over 50% in size
Conditions: CRE-bla HEK293T viability, CellTiter-Glo luminescence, 5 h; series mostly up to 92.4 µM; activity change, negative = cytotoxicity: at the top concentration
Summary of the method: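 Cells are seeded and incubated 18 h, treated with compounds in DMSO for 3 h, read for the bla reporter, then given CellTiter-Glo; luminescence is measured after 30 min at room temperature.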
% is scaled to controls: 0 for no effect and ±100 for the full control effect; potency is read from the fitted curve at half-maximal effect.

Row | SMILES | activity change, negative = cytotoxicity | Potency
1 | COP(=O)(OC)O/C(=C\Cl)c1cc(Cl)c(Cl)cc1Cl | -12.5% (inactive) | 
2 | COC(=O)N(OC)c1ccccc1COc1ccn(-c2ccc(Cl)cc2)n1 |  | 5.45 µM (active)
3 | C=C(C)CCl |  | inactive
4 | Cc1ccc2nc3sc(=O)sc3nc2c1 | -6.15% [at 18.9 µM] (inactive) | 
5 | CC1(C)[C@H](/C=C2\CCSC2=O)[C@@H]1C(=O)OCc1coc(Cc2ccccc2)c1 | -14.7% (inactive) | 
6 | CCNCC | -2.36% (inactive) | 
7 | O=C(Nc1ccccc1)Nc1ccnc(Cl)c1 | -14.5% (inactive) | 
8 | CCCCP(CCCC)CCCC | 1.19% (inactive) | 
9 | COc1c2c(cc3c1OCO3)CCN(C)C2 | -13.3% [at 42.5 µM] (inactive) | 
10 | CCCOCC(=Nc1ccc(Cl)cc1C(F)(F)F)n1ccnc1 | -18.3% (inactive) | 
11 | O=C(O)c1nc(Cl)ccc1Cl |  | inactive
12 | CCCC[n+]1ccccc1C |  | inactive
13 | CC[C@H]1C[C@@H]2C[C@H]3c4[nH]c5ccc(OC)cc5c4CCN(C2)[C@@H]13 | 5.36% (inactive) | 
14 | N#Cc1c(-c2ccc(Cl)cc2)[nH]c(C(F)(F)F)c1Br | 1.18% (inactive) | 
15 | [Cd+2].[Cl-].[Cl-] |  | inactive
16 | O=C(NCNC(=O)NC1C(=O)NC(=O)N1CO)NC1C(=O)NC(=O)N1CO (stereo not given) | 13.3% (inactive) | 
17 | CC(C)N1C(=O)N(c2ccccc2)CSC1=NC(C)(C)C | -18.1% (inactive) | 
18 | N#Cc1cc(I)c(O)c(I)c1 | 5.68% (inactive) | 
19 | CN1C[C@@H](NS(=O)(=O)N(C)C)C[C@@H]2c3cccc4c3c(cn4C)C[C@H]21 | 3% [at 42.5 µM] (inactive) | 
20 | C=C(C)[C@H]1CN[C@H](C(=O)O)[C@H]1CC(=O)O | -0.614% [at 42.5 µM] (inactive) | 

Row | SMILES | activity change, negative = cytotoxicity | Potency
21 | NC1CCC(CC2CCC(N)CC2)CC1 (stereo not given) | 16.9% (inactive) | 
22 | COC(=O)C1=CCCN(C)C1 | 6.83% [at 42.5 µM] (inactive) | 
23 | ClCc1ccccn1 |  | inactive
24 | C#C[C@]1(O)CC[C@H]2[C@@H]3CCC4=CC(=O)CC[C@]4(C)[C@H]3CC[C@@]21C | 7.01% (inactive) | 
25 | Nc1ccncc1 |  | inactive
26 | CC(C)Oc1cc(-n2nc(C(C)(C)C)oc2=O)c(Cl)cc1Cl | -17.1% (inactive) | 
27 | Oc1ccccc1Cl |  | inactive
28 | CS/C(C)=N/OC(=O)N(C)SN(C)C(=O)O/N=C(\C)SC | 2.86% (inactive) | 
29 | CCC(C)Br (stereo not given) | 6.77% (inactive) | 
30 | C=CCOC(=O)c1ccccc1N | -3.46% (inactive) | 
31 | COc1ccc2[nH]cc(CCN(C(C)C)C(C)C)c2c1 | -4.23% (inactive) | 
32 | CCCCCCCCCCn1cc[n+](C)c1 |  | inactive
33 | C[C@]12CC[C@H]3[C@@H](CC=C4C[C@@H](O)CC[C@@]43C)[C@@H]1CC[C@@H]2O | 9.84% [at 42.5 µM] (inactive) | 
34 | CCCCCCCCCCCC[N+](C)(C)CCOc1ccccc1 |  | 61.1 µM (active)
35 | CC(C)=C[C@@H]1[C@@H](C(=O)OCc2coc(Cc3ccccc3)c2)C1(C)C | -3.15% (inactive) | 
36 | N#CC(C#N)=NNc1cccc(Cl)c1 | -12.9% (inactive) | 
37 | O=[N+]([O-])c1ccc(Nc2ccccc2)cc1 |  | inactive
38 | CCC(C)c1cccc(C(C)CC)c1O (stereo not given) | -10.1% (inactive) | 
39 | COP(=S)(OC)Oc1ccc(S(N)(=O)=O)cc1 | 1.33% [at 42.5 µM] (inactive) | 
40 | CCN(CC)C(=S)[S-].CCN(CC)C(=S)[S-].[Zn+2] |  | 19.2 µM (active)
